From PubChem BioAssay come the findings set out here.

Assay [1] in a line: rapamycin-like changes in RPL19A-GFP expression – cell-based, S. cerevisiae, multiplex flow cytometry, primary screen (AID 1862; in the data active means percent of DMSO control GFP below about 86%;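 further: lower values mimic rapamycin by blocking the RPL19A rise seen in DMSO cells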). The following applies: S. cerevisiae RPL19A-GFP strain, flow cytometry fluorescence, 3 h; at 10 µM; stronger effect = lower value.
The nature of assay [2]: TOR pathway GLN3 branch reporter MEP2-GFP changes – S. cerevisiae, multiplex flow cytometry, primary screen (AID 1867;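 active means GFP response, as percent of the DMSO control, above the screen-wide mean plus 3 SD, about 139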;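 further: median GFP channel fluorescence of barcode-gated MEP2-GFP cells measured by flow cytometry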). Particulars: S. cerevisiae MEP2-GFP strain, 3 h, at 10 µM, stronger effect = higher value, 100% means same as DMSO wells.
Assay [3] in a line: TOR pathway RTG branch CIT2 reporter changes – S. cerevisiae, GFP fusion, multiplex flow cytometry, primary screen (AID 1870;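 active means percent response above a set limit, the screen-wide mean plus 3 SD, cut at about 130% in these data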;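 further: barcoded CIT2-GFP strain pooled with four other GFP strains with rapamycin as positive control; median GFP fluorescence per well over plate mean of DMSO wells so 100% = DMSO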). Particulars: S. cerevisiae CIT2-GFP expression, 3 h, at 10 µM, stronger effect = higher value. A general note: A flow cytometer gives signals particle by particle.
The nature of assay [4]: TOR pathway LAP4-GFP level changes – S. cerevisiae, multiplex flow cytometry, primary screen (AID 1873). Particulars: S. cerevisiae LAP4-GFP expression, 3 h, at 10 µM, stronger effect = higher value.
Assay [5] is described as follows: yeast AGP1-GFP level changes, GLN3 branch – cell-based, multiplex flow cytometry, S. cerevisiae, primary screen (AID 1887;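 active means GFP signal above the screen-wide mean plus 3 SD, that is over about 124.5% of the solvent control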;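 further: AGP1-GFP fusion strain of S. cerevisiae within a five-strain barcoded multiplex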). Particulars: 3 h, at 10 µM, stronger effect = higher value.
Assay [6] can be described thus: reduced mouse 2C T cell binding to pMHC/ICAM-1 vesicles – MLPCN validation set, flow cytometry, LFA-1/ICAM-1 modulator project, pilot screen (AID 2523;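 active means response below a set limit, under 55% cells CD8-positive and vesicle-bound, and CD8 cells' 90th-percentile brightness under 279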;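 on vesicle binding response: mean PE anti-B7-1 fluorescence of CD8+ cells relative to row control; 100% = QL9-loaded vesicles with DMSO vehicle in the same plate row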). The following applies: 2C mouse CD8+ T cells, at 7 µM, stronger effect = lower value; double positive events: measured here: CD8+/vesicle+ event percentage.
In assay [7] the target is Integrin beta-1 (Homo sapiens) + Integrin alpha-4 (Homo sapiens) (UniProt P13612+P05556). Nature of the assay: alpha4beta1 integrin LIBS antibody binding reduction – U937 cells, HUTS-21 mAb, flow cytometry, validation set, VLA-4 allosteric modulator project, pilot screen (AID 2674;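 active means inhibition above 50%, about 3 SD of the validation set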;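 further: antibody binding induced by the VLA-4 ligand LDV present at three times its Kd; 0% = LDV ligand with antibody and no compound and 100% = antibody without LDV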). The following applies: HUTS-21 LIBS mAb binding, at 6.7 µM, stronger effect = higher value, binding induced by LDV ligand.
Integrin beta-1 (Homo sapiens) + Integrin alpha-4 (Homo sapiens), sequence (P05556 whole entry, looked up): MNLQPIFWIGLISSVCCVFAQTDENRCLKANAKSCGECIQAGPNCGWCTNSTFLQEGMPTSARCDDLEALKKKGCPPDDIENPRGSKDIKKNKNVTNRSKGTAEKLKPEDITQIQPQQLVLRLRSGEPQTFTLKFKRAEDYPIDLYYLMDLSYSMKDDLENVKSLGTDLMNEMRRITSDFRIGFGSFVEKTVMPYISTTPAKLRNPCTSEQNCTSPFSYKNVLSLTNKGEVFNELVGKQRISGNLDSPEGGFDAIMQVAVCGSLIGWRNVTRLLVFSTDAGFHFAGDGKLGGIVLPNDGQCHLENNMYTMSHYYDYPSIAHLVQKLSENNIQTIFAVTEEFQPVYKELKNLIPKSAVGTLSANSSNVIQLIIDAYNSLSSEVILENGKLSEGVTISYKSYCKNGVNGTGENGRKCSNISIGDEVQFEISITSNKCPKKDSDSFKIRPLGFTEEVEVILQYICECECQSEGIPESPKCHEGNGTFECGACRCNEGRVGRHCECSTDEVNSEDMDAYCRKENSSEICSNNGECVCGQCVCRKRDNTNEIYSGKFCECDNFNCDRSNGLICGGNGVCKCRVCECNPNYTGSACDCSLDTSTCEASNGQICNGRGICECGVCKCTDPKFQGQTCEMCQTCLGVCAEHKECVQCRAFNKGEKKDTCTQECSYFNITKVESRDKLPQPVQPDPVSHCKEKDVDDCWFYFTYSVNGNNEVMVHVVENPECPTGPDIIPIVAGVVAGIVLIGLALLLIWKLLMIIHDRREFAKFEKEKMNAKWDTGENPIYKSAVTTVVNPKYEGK
Integrin beta-1 (Homo sapiens) + Integrin alpha-4 (Homo sapiens), sequence (P13612 whole entry, looked up): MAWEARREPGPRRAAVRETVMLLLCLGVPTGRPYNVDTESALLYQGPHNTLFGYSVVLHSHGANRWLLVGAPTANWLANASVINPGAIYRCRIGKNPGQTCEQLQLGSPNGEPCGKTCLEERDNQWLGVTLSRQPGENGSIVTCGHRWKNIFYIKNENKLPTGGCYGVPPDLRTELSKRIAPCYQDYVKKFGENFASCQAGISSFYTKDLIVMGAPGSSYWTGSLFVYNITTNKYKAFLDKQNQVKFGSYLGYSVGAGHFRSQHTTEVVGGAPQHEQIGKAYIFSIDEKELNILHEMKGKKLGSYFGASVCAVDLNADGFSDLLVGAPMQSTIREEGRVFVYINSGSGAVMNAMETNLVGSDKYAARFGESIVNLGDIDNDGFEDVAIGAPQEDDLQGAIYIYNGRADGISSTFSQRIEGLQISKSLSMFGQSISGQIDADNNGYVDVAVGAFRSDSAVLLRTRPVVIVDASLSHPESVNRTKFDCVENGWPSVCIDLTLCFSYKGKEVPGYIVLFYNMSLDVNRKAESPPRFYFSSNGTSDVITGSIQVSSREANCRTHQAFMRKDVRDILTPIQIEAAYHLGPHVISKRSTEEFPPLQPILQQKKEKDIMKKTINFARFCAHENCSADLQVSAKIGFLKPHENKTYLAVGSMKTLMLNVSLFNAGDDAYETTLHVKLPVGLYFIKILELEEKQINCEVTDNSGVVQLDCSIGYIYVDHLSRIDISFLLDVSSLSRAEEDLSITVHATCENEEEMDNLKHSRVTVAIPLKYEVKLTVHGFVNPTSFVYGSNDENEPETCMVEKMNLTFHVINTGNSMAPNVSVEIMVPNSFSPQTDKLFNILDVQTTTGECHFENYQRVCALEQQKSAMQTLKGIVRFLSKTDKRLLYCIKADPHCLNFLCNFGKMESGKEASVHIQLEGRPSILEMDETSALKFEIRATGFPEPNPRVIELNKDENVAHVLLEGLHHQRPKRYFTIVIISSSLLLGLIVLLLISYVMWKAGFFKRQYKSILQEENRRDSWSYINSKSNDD

Assay [8] is described as follows: calorie-restriction mimetic ROS inhibitors, yeast – validation compound set, pilot screen (AID 2706;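 active means superoxide response below 65% of plate, a cut near 3 SD across the whole screen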;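 further: yeast exposed to compound for one week at 30 degrees C before staining; 100% = mean of all compound wells on the same plate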). The following applies: S. cerevisiae aging, superoxide DHE fluorescence; at 10 µM, stronger effect = lower value.
Assay [9] addresses Beta-adrenergic receptor kinase 1 (Homo sapiens) (UniProt P25098). The experiment in a line: GRK2 binders displacing RNA aptamer, biochemical, validation, human GRK2, bead flow cytometry (AID 488806;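 active means aptamer binding inhibition above 30%, about 3 SD of noise from non-fluorescent compounds; inactive means inhibition at or below 30%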). Particulars: bead-bound GRK2, FAM-aptamer displacement, at 10 µM, stronger effect = higher value.
The target of assay [10] is AP-2 complex subunit beta (Homo sapiens) (UniProt P63010). The experiment in a line: beta-arrestin/AP2 interaction blockers – biochemical, validation set, GST-AP2 beads, flow cytometry, pilot screen (AID 504541;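 active means inhibition above 54%, about 3 SD of non-fluorescent compounds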;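 further: AP2 carries R879A mutation and is captured from E. coli lysate; bead-bound FITC arrestin peptide fluorescence measuring arrestin peptide binding to AP2; 0% = DMSO wells and 100% = excess unlabeled arrestin peptide control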). Particulars: FITC arrestin peptide, at 10 µM, stronger effect = higher value, AP2 beta2 appendage fragment, R879A mutant.
AP-2 complex subunit beta (Homo sapiens), sequence (P63010 whole entry, looked up, the tested form may be a part, one chain of several): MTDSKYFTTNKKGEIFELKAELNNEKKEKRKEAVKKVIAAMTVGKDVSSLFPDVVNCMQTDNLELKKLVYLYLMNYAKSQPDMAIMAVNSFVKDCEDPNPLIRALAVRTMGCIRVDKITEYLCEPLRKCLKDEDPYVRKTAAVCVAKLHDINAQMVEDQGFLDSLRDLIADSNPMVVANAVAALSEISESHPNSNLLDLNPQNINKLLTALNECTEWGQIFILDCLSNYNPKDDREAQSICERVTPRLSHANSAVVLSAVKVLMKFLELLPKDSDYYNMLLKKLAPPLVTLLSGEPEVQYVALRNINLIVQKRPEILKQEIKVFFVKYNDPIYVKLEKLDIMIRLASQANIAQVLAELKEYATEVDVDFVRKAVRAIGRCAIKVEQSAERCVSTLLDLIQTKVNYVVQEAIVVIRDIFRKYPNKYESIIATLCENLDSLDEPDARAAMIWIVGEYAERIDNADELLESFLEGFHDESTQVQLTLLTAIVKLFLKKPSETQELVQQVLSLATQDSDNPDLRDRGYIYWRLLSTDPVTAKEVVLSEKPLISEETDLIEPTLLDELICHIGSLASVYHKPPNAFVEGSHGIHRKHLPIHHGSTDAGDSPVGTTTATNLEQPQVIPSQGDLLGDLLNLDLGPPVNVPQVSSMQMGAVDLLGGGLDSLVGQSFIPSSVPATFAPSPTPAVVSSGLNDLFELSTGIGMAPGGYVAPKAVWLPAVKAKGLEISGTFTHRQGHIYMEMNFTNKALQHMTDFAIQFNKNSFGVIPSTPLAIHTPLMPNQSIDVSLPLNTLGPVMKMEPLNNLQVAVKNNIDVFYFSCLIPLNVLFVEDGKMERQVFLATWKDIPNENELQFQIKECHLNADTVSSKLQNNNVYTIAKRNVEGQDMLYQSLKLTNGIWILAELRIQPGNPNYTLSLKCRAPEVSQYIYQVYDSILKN
The nature of assay [11]: cytosolic pH regulators acting via V-ATPase – S. cerevisiae, pHLuorin, HTS validation (AID 504600; in the data active means response above about 15%;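 further: plate controls were DMSO for no effect and reference compound for full effect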). Particulars: V-ATPase proton transport, at 10 µM, stronger effect = higher value.
Assay [12] deals with anti-desmoglein-3 scFv antibody binding to human DSG3. The experiment in a line: blockers of pathogenic pemphigus antibody–desmoglein-3 binding – biochemical, validation compound set, bead-based, flow cytometry, pilot screen (AID 588368;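 active means binding below the plate cutoff, the plate median minus 3 SD, with a reading above zero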;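 further: signal is the median channel fluorescence of bead-bound GFP antibody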). The following applies: Protein G beads, DSG3-Fc, scFv-GFP binding, at 10 µM, stronger effect = lower value.
Assay [13] is described as follows: Nile Red efflux blockade in pump-expressing yeast – validation compound set, multiplex, phenotypic, pilot screen (AID 588506;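 active means efflux inhibition above 0.42, the validation set average plus 4 SD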;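 further: Nile Red retained in cells so higher fluorescence means more efflux inhibition; 0 = negative control wells and 1 = enniatin B 25 µM full block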). The following applies: S. cerevisiae pump-expressing triplex, Nile Red efflux flow cytometry; at 10 µM; stronger effect = higher value; the pumps come from Candida albicans.
Assay [14] concerns the target ATP-binding cassette sub-family B member 6 (Homo sapiens) (UniProt Q9NP58). Nature of the assay: blockers of ABCB6-driven porphyrin uptake – K562-ABCB6 cells, flow cytometry, validation set, pilot screen (AID 588550;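 active means inhibition above the screen-wide mean plus 3 SD, about 51%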;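 further: 0% = DMSO wells and 100% = benzethonium chloride 70 µM positive control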). Particulars: K562-ABCB6 porphyrin accumulation, 1 h, at 10 µM, stronger effect = higher value.
Assay [15] is described as follows: AML differentiation inducers, ER-HoxA9 marrow cells – cell-based, GFP/MAC1 double positive, flow cytometry, validation set, primary screen (AID 588685;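 active means differentiation response of at least 50%, scaled between solvent and reference control, from cells with both markers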;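 further: compound exposure lasts four days before antibody staining and flow analysis; 0% = DMSO wells and 100% = 5 µM fulvestrant positive control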). The following applies: stronger effect = higher value, normalized: vehicle 0, fulvestrant 100.

Inconclusive results are not listed. The source made the active and inactive calls.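 How the source made its calls, unless noted: active means GFP signal, as percent of the solvent control, above the screen mean plus 3 SD, about 149; inconclusive means no reading because the compound's own fluorescence upset strain identification; inactive means the rest.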

Broadly, the inhibition is the change of the read-out against control, counted positive when it falls.

ATP-binding cassette sub-family B member 6 (Homo sapiens), sequence (Q9NP58 whole entry, looked up): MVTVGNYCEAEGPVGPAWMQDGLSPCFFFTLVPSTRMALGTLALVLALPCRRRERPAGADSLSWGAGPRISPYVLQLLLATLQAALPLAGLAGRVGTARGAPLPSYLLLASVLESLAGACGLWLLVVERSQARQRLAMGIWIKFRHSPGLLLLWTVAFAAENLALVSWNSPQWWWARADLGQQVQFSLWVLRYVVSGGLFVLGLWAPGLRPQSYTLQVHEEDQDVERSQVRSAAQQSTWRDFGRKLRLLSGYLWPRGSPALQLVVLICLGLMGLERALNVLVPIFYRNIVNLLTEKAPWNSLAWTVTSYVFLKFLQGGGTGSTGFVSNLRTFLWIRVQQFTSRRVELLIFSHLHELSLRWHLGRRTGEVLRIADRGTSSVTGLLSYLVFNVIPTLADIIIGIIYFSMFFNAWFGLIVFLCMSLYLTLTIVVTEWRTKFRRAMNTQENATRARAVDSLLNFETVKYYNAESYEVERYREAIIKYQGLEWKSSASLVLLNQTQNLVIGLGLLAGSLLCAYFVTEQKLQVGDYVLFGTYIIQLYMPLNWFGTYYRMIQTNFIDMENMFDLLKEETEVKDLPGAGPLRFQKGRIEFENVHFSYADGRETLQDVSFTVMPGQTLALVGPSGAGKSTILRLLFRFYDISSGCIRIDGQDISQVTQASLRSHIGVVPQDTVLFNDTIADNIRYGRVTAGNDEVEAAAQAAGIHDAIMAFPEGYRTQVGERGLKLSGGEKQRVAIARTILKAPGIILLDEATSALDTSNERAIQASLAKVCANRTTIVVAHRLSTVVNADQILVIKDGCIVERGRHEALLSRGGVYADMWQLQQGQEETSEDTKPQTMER
Beta-adrenergic receptor kinase 1 (Homo sapiens), sequence (P25098 whole entry, looked up): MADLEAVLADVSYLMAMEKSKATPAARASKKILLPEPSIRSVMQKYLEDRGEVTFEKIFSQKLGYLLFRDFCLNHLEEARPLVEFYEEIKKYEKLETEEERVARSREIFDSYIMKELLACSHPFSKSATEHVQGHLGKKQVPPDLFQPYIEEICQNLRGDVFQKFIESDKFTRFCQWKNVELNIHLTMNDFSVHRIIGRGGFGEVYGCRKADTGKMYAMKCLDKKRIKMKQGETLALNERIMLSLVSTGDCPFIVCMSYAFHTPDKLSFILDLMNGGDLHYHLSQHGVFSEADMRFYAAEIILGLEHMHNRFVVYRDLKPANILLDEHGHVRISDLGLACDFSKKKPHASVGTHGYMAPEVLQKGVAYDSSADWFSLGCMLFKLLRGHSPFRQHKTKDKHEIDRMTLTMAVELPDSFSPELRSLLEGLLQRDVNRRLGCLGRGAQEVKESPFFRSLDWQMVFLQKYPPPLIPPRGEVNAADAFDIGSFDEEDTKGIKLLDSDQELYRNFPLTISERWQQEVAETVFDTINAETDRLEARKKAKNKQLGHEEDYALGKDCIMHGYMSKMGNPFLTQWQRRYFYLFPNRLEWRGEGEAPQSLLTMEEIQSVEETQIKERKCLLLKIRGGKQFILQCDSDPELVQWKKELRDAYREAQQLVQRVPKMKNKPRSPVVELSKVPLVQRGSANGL

With `COc1ccc(C2(CCN=Cc3ccc(N(C)C)cc3)CCOC(C)(C)C2)cc1` (stereo not given), the percent of DMSO control GFP in assay [1] was 104% (inactive). Besides, the figures for the GFP response vs DMSO in assay [2] and in assay [4] were 102% (inactive) and 95.4% (inactive), respectively. For the same compound, in [3], the percent response of DMSO control was 99.8% (inactive). The GFP response, % of DMSO in [5] is 95.2% (inactive). In assay [6], this compound displayed a double positive events of 58.8%. In assay [6], the vesicle binding response was 222% (inactive). Further, the values for the inhibition in [7], in assay [10] and in [14] were -3.97% (inactive), -3.62% (inactive) and 12% (inactive), respectively. Also, in [8], the superoxide response (% of plate) is 98.3% (inactive). Further, the aptamer binding inhibition in [9] was 0% (inactive). Also, the response in [11] was -4.5% (inactive). Moreover, the binding (% of control) in assay [12] is 128% (inactive). The efflux inhibition (fraction of control) in assay [13] is -0.24 (inactive). In addition, the differentiation response in assay [15] is 7.87% (inactive).

With `Clc1ccc2c(c1)C(N1CCNCC1)=Nc1ccccc1O2`, the percent of DMSO control GFP in assay [1] is 107% (inactive). Besides, the GFP response vs DMSO in [2] is 106% (inactive); in assay [4], 101% (inactive). In addition, the percent response of DMSO control in assay [3] is 109% (inactive). In addition, the GFP response, % of DMSO in [5] is 105% (inactive). For the same compound, the double positive events in assay [6] is 64%. For the same compound, the vesicle binding response in assay [6] is 200% (inactive). Moreover, the inhibition is -42.2% (inactive) in [7], 24.4% (inactive) in assay [10] and 7% (inactive) in [14]. The superoxide response (% of plate) in assay [8] is 103% (inactive). The aptamer binding inhibition in assay [9] was -1% (inactive). The response in [11] was -1.95% (inactive). The binding (% of control) in [12] is 101% (inactive). Also, in assay [13], the efflux inhibition (fraction of control) was -0.47 (inactive). The differentiation response in assay [15] was -8.27% (inactive).

Consider `C/C(=N\N=C1\NC(=O)C(CC(=O)Nc2ccc(Cl)cc2)S1)c1ccco1` (stereo not given), for which the percent of DMSO control GFP in assay [1] was 105% (inactive). Further, the figures for the GFP response vs DMSO in [2] and in assay [4] were 101% (inactive) and 91.3% (inactive), respectively. For the same compound, in assay [3], the percent response of DMSO control is 104% (inactive). Further, in [5], the GFP response, % of DMSO is 99.1% (inactive). This compound returned a double positive events in assay [6] of 54.2%. For the same compound, the vesicle binding response in assay [6] is 112% (inactive). The inhibition in assay [7] was -17% (inactive); in assay [10], 3.65% (inactive); in assay [14] it was 8% (inactive). Besides, the superoxide response (% of plate) in assay [8] is 101% (inactive). Also, the aptamer binding inhibition in assay [9] was 16% (inactive). In addition, in assay [11], the response is -0.13% (inactive). Moreover, in assay [12], the binding (% of control) was 94.4% (inactive). For the same compound, in assay [13], the efflux inhibition (fraction of control) was 0.22 (inactive). Also, the differentiation response in assay [15] was 0% (inactive).

For `COc1cc2c(cc1OC)C(c1cc(OC)c(OC)c(OC)c1)NCC2` (stereo not given), the percent of DMSO control GFP in [1] is 101% (inactive). Moreover, the figures for the GFP response vs DMSO in assay [2] and in [4] were 103% (inactive) and 90.3% (inactive), respectively. The percent response of DMSO control in assay [3] is 108% (inactive). Also, in assay [5], the GFP response, % of DMSO was 102% (inactive). The same compound had a double positive events in assay [6] of 59.3%. In addition, the vesicle binding response in assay [6] was 148% (inactive). For the same compound, the inhibition was -0.24% (inactive) in [7], -5.98% (inactive) in assay [10] and 7% (inactive) in [14]. The superoxide response (% of plate) in [8] was 102% (inactive). In addition, the aptamer binding inhibition in assay [9] was 2% (inactive). Also, the response in assay [11] is -3.82% (inactive). Further, in assay [12], the binding (% of control) is 96% (inactive). Moreover, the efflux inhibition (fraction of control) in assay [13] is -0.01 (inactive). Further, the differentiation response in [15] is -14.7% (inactive).

As for `Cc1ccc(-n2ncc3c(Nc4cccc(C(=O)O)c4)ncnc32)cc1`, in [1], the percent of DMSO control GFP is 100% (inactive). The GFP response vs DMSO in [2] was 102% (inactive); in assay [4], 105% (inactive). Also, the percent response of DMSO control in [3] is 93% (inactive). Moreover, in [5], the GFP response, % of DMSO is 93.9% (inactive). In addition, the double positive events in [6] worked out at 66.3%. The vesicle binding response in assay [6] was 217% (inactive). In addition, the inhibition was -5.84% (inactive) in [7], -0.33% (inactive) in [10] and 5% (inactive) in assay [14]. The superoxide response (% of plate) in [8] was 105% (inactive). Moreover, in [9], the aptamer binding inhibition is -2% (inactive). Further, in assay [11], the response is -4.83% (inactive). Moreover, the binding (% of control) in assay [12] is 101% (inactive). Moreover, the efflux inhibition (fraction of control) in assay [13] was 0.1 (inactive). In [15], the differentiation response was 74.1% (active).
